According to PubChem BioAssay:
Values without a mark were called inactive. The list shows a part of the results. Activity calls are given as the source filed them. Cut-off read from the data, not from the text of the source, unless noted: active = inhibition above about 23%; inactive = the rest.

Tested on: transactivating tegument protein VP16 (Human herpesvirus 1)
Test: VP16 transactivation reporter inhibitors, counter-screen for SRC2 inhibitor project, cell-based, luminescence, single concentration (AID 652007; in the data active = inhibition above about 36%)
Settings: cell-based VP16 transactivation luciferase reporter, at 8.9 µM, hits give high values

| Compound | inhibition |
| --- | --- |
| COc1ccc(OC)c(NC(=O)c2cc(-c3cc(F)ccc3OCC3CCCO3)n[nH]2)c1 (stereo not drawn) | 1.64% |
| Cc1ccc2nc(-c3ccc(Br)cc3)cn2c1 | 9.32% |
| CN(C)S(=O)(=O)c1cccc(NC(=O)COC(=O)C2(c3ccccc3F)CCCC2)c1 | -4.31% |
| COc1ccc(/C=C2/SC(=O)N(CCCCCC(=O)Nc3ccccc3C(=O)O)C2=S)cc1 | 53.8% (active) |
| CC[C@@H](C)[C@H](NC(=O)CCc1c(C)c2cc3c4c(oc3c(C)c2oc1=O)CCCC4)C(=O)O | 40.8% (active) |
| Cc1ccc(-c2nc(CSCC(=O)NC3CCN(Cc4ccccc4)CC3)c(C)o2)cc1 | 11% |
| C[C@H]1CCC/C=C/C(=O)c2c(O)cc(O)cc2CC(=O)O1 | 41.5% (active) |
| O=C1NC[C@@H](Cc2ccc(O)cc2)N(CCc2cccc(F)c2)C1=O | -20.2% |
| CN1OC[C@@H]2CN(S(=O)(=O)c3cccc(C(F)(F)F)c3)[C@H](c3ccc(-c4cc5ccccc5o4)cc3)C[C@@H]21 | 3.18% |

Target: Nuclear receptor coactivator 2 (Homo sapiens) (UniProt Q15596)
Sequence (Q15596 whole entry, looked up): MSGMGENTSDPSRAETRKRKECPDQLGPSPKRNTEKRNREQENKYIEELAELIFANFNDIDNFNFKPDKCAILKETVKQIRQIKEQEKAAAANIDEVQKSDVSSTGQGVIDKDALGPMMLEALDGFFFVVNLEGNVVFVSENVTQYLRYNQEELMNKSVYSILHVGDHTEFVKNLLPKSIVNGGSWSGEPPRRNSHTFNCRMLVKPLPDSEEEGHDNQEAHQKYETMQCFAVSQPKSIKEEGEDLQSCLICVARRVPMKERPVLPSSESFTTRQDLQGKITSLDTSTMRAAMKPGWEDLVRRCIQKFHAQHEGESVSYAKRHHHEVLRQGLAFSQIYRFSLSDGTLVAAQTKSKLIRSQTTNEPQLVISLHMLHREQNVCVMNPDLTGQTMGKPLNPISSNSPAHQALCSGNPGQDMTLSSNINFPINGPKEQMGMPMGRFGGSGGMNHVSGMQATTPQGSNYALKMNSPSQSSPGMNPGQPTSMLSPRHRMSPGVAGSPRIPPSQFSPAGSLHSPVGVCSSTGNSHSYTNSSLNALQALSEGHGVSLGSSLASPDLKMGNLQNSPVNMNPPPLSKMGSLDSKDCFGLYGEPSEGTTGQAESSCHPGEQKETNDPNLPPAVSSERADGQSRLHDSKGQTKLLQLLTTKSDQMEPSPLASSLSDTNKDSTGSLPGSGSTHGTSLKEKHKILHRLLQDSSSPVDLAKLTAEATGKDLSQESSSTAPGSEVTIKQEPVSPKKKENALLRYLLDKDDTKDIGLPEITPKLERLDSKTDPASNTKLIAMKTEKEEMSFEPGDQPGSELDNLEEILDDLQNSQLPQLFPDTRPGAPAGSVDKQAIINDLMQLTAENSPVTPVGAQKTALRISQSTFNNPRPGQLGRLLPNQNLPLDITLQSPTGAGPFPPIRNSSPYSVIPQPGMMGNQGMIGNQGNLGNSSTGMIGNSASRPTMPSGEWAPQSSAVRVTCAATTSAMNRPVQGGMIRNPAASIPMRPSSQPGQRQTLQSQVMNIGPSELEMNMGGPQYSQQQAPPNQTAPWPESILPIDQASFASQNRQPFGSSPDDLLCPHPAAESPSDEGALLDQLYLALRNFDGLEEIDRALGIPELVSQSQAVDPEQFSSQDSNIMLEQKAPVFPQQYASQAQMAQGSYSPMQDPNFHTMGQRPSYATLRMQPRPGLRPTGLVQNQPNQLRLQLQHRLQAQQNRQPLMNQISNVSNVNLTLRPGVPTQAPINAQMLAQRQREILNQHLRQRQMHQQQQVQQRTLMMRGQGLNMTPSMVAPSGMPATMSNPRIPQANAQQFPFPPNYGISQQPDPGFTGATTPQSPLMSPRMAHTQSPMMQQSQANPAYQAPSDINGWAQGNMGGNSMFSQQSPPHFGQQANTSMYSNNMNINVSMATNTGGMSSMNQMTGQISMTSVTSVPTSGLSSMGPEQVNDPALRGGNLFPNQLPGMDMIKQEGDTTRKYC
Test: SRC2 coactivator transcriptional activity inhibitors, confirmation, cell-based, luminescence, HEK293, triplicate (AID 652008;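 active = mean inhibition above 46.5%, the solvent-only control mean plus 3 SD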;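 note: 0% = DMSO-treated cells and 100% = Gossypol at 36 µM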)
Settings: HEK293 GAL4-SRC2 luciferase reporter, at 8.9 µM, hits give high values

| Compound | inhibition |
| --- | --- |
| COc1ccc(OC)c(NC(=O)c2cc(-c3cc(F)ccc3OCC3CCCO3)n[nH]2)c1 (stereo not drawn) | -1.6% |
| Cc1ccc2nc(-c3ccc(Br)cc3)cn2c1 | 78.4% (active) |
| CN(C)S(=O)(=O)c1cccc(NC(=O)COC(=O)C2(c3ccccc3F)CCCC2)c1 | 0.58% |
| COc1ccc(/C=C2/SC(=O)N(CCCCCC(=O)Nc3ccccc3C(=O)O)C2=S)cc1 | 63.9% (active) |
| CC[C@@H](C)[C@H](NC(=O)CCc1c(C)c2cc3c4c(oc3c(C)c2oc1=O)CCCC4)C(=O)O | 59.5% (active) |
| Cc1ccc(-c2nc(CSCC(=O)NC3CCN(Cc4ccccc4)CC3)c(C)o2)cc1 | 33.9% |
| C[C@H]1CCC/C=C/C(=O)c2c(O)cc(O)cc2CC(=O)O1 | 55.5% (active) |
| O=C1NC[C@@H](Cc2ccc(O)cc2)N(CCc2cccc(F)c2)C1=O | -26.9% |
| CN1OC[C@@H]2CN(S(=O)(=O)c3cccc(C(F)(F)F)c3)[C@H](c3ccc(-c4cc5ccccc5o4)cc3)C[C@@H]21 | 46.3% |

Tested on: not listed separately
Test: compounds interfering with TAMRA-BSA probe, counter-screen for TCR-CD3 interaction inhibitor project, biochemical, fluorescence, TAMRA-labeled BSA (AID 652035);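 note: 0% = buffer low control and 100% = reference high control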
Settings: TAMRA-labeled BSA probe fluorescence counterscreen; at 9.4 µM; hits give high values

| Compound | inhibition |
| --- | --- |
| CCC(=O)NC(=S)Nc1ccc(NC(=O)c2ccco2)c(Cl)c1 | 3.69% |
| CNC(=S)NNC(=O)c1cccn(Cc2ccccc2)c1=O | 4.48% |
| Cc1cc(C(=O)CCC(=O)NNC(=O)c2ccccc2O)c(C)s1 | -14.4% |
| COc1ccccc1C(=O)NNC(=O)c1ccc(NC(=O)c2ccccc2)cc1 | -8.35% |
| O=C(Nc1cccc(-c2nc3ccccc3[nH]2)c1)c1ccc(C(=O)Nc2cccc(-c3nc4ccccc4[nH]3)c2)cc1 | 9.76% |
| COCCCNC(=S)NNC(=O)C(O)(c1ccccc1)c1ccccc1 | -0.41% |
| O=S(=O)(O)c1cc2onnc2c2ccccc12 | 11% |
| Oc1ccc(N=Cc2c(O)ccc3ccccc23)cc1 | -3.16% |
| C=CCn1c(=O)c(C(=O)Nc2ncccc2O)c(O)c2ccccc21 | -7.93% |
| O=S1(=O)c2c(cccc2N2CCCC2)O[C@H](COCc2ccccc2)CN1C1CC1 | -4.17% |
| COc1ccc(CC(=O)N/N=C/c2cc([N+](=O)[O-])cc(Br)c2O)cc1 | -11.9% |
| COc1cc(C(=O)NCC2(c3ccccc3)CCCC2)ccc1OC(C)C | 1.07% |
| CNS(=O)(=O)c1ccc2c(c1)[nH]c(=S)n2C | 10.3% |
| COc1ccc(C(=O)NNc2cc(C)nc(NNC(=O)c3ccc(OC)cc3)n2)cc1 | -5.67% |
| CN(C)CCNC(=O)C(C(=O)c1ccccc1)n1ccccc1=O (stereo not drawn) | -0.25% |
| Cc1cc2nc3c(=O)[nH]c(=O)nc-3n(C[C@H](O)[C@H](O)[C@H](O)CO)c2cc1C | 50.4% (active) |
| O=C1C(Cc2ccc(O)cc2)NC(=S)N1Cc1ccccc1 (stereo not drawn) | -2.95% |
| Cc1ncc(CO)c(/C=N/NC(=O)c2cccc(S(=O)(=O)N3CCCC3)c2)c1O | -12.6% |
| C/C=C/C=C/C(=O)O | 3.35% |
| CCN(C(=O)Nc1cccc2ccccc12)c1ccccc1 | 2.01% |
| O=C(N/N=C/c1cc([N+](=O)[O-])ccc1O)/C(=C\c1cccs1)NC(=O)c1ccccc1 | -11.3% |
| COc1ccc(/C(=N\O)c2nccc3cc(OC)c(OC)cc23)cc1OC | -7.63% |
| COc1ccc(NS(=O)(=O)c2cc(NC(=O)/C=C/c3cc(OC)c(OC)c(OC)c3)ccc2N2CCCCC2)cc1 | 11% |
| COc1ccc(C(=O)NC(=S)NNC(=O)CCc2ccccc2)cc1 | 4.22% |
| COc1ccccc1C(=O)NNC(=O)CCN1C(=O)/C(=C\c2ccccc2)SC1=S | -8.51% |
| CCOc1ccc(-n2c(O)c(/C=N/Nc3nnc(C)c(=O)[nH]3)c3ccccc3c2=O)cc1 | -21.4% |
| Cc1ccc(O)c(/C=N/NC(=O)COc2ccc3c(C)cc(=O)oc3c2)c1 | -10.9% |
| Cc1ccc(C(=O)NCC(=O)O)cc1S(=O)(=O)N1CCCCC1 | 2.01% |
| CN1CCN(/N=C/c2ccc(C#N)cc2)CC1 | 1.63% |
| O=c1c2ccccc2c(-c2ccccc2)nn1-c1ccccn1 | -1.19% |
